Screening results deposited in PubChem BioAssay by several laboratories.
UGM FP inh: M. tuberculosis UGM enzyme inhibitors, primary screen, biochemical, fluorescence polarization, single point; UDP-galactopyranose mutase (Mycobacterium tuberculosis (strain ATCC 25618 / H37Rv)), …; purified UGM, fluorescence polarization probe displacement; inhibition, % at 10 µM; hit rate 0.06% among 320,000; AID 504406, 2011; in the data active = inhibition above about 10%, passing the limit was not always enough
Rv3671c protease: Rv3671c serine protease inhibitors, primary screen, biochemical, fluorescence polarization, M. tuberculosis H37Rv | P9WHR9 | inhibition, % at 5.96 µM | hit rate 0.048% among 320,000; in the data active = inhibition above about 38%;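 note: extracellular domain of Rv3671c used as enzyme; 0% = enzyme with DMSO and 100% = no enzyme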
Mtb bLac sens: beta-lactam sensitization of Mtb H37Rv, H37Rv; inhibition, % at 25 µM; hit rate 0.27% among 330,000; M. tuberculosis H37Rv growth with meropenem, percent inhibition; call rule not given here;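 note: growth measured after seven days incubation then overnight dye step; 0% = bacteria only wells and 100% = bacteria with antibiotic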
FBA Mtb inh: Mtb FBA enzyme inhibitors, primary screen, biochemical, fluorescence, strain H37Rv; Fructose-bisphosphate aldolase (Mycobacterium tuberculosis (strain ATCC 25618 / H37Rv)), …; purified M. tuberculosis FBA, fluorescence read-out; inhibition, % at 1 µM; hit rate 2.3% among 360,000; AID 588726, 2011;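 note: 0% = vehicle and 100% = reference inhibitor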
Target sequence (P9WQA3 whole entry, looked up): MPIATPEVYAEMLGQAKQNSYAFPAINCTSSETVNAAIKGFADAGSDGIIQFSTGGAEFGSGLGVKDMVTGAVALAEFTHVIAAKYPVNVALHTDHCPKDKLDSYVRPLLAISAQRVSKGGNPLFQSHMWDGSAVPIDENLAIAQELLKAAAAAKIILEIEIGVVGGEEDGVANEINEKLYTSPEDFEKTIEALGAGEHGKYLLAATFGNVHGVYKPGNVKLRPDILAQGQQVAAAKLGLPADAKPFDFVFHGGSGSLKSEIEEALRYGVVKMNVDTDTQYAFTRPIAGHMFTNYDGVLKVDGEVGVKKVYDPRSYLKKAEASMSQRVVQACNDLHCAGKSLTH
RecA intein inh: Mtb RecA intein splicing inhibitors, primary screen, biochemical, fluorescence, HTS. Protein RecA (Mycobacterium tuberculosis (strain ATCC 25618 / H37Rv)), P9WHJ3. cell-free RecA intein splicing. inhibition, % (no concentration beside the values). hit rate 0.75% among 290,000. AID 2221, 2009; in the data active = inhibition above about 30%;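 note: 0% = vehicle wells and 100% = reference inhibitor control wells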
GDH-TPI counter-1: GDH-TPI coupling enzyme inhibitors, primary screen, artefact control for M. tuberculosis FBA inhibitor project, biochemical, absorbance, full deck. AID 588335, 2011. GDH-TPI coupled enzyme counterscreen, NADH absorbance. inhibition, % at 4.8 µM. hit rate 1.2% among 360,000; in the data active = inhibition above about 30%;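 note: 0% = DMSO wells and 100% = wells lacking the enzyme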
Mtb FBA inh conf: M. tuberculosis aldolase blockers, biochemical, fluorescence, strain H37Rv, confirmation. shares compounds with FBA Mtb inh. purified M. tuberculosis FBA, fluorescence read-out. inhibition, % at 1 µM. hit rate 78% among 5,600;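 note: 0% = vehicle wells and 100% = reference inhibitor wells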
GDH-TPI counter-2: GDH-TPI coupling enzyme inhibitors, artefact control for M. tuberculosis FBA inhibitor project, biochemical, fluorescence, high throughput; shares compounds with FBA Mtb inh; GDH-TPI coupled enzyme counterscreen; inhibition, % at 1 µM; hit rate 81% among 5,600; in the data active = inhibition above about 10%
* = called active by the depositor. A selection: hits, their analogues and other compounds. The true share with any hit is near 4%. Cut-off read from the data, not from the text of the source, unless noted: active = inhibition above about 27%; inactive = the rest.

What do the screens show for `Cc1ccc(-c2nc(CN(C)C)cc(CN(C)C)c2O)cc1`?
UGM FP inh: 0; Rv3671c protease: 3; Mtb bLac sens: -4; FBA Mtb inh: 80*; GDH-TPI counter-1: 26; Mtb FBA inh conf: 5; GDH-TPI counter-2: -5

How did Cc1[nH]nc2c1C(C(C)c1ccccc1)C(C#N)=C(N)O2 (configuration not stated) do in these assays?
UGM FP inh: 1; Rv3671c protease: 5; Mtb bLac sens: -1; FBA Mtb inh: 2; RecA intein inh: -1; GDH-TPI counter-1: 7

How did CC(NC(=O)c1ccccc1O)c1ccccc1 (configuration not stated) do in these assays?
UGM FP inh: 1; Rv3671c protease: 4; Mtb bLac sens: 15; FBA Mtb inh: 41*; RecA intein inh: 3; GDH-TPI counter-1: 5; Mtb FBA inh conf: 156*; GDH-TPI counter-2: 122*

Results for CC1CCN(c2ccc(NC(=O)c3ccc(Br)o3)cc2)CC1 ?
UGM FP inh: 0; Rv3671c protease: 2; Mtb bLac sens: -6; FBA Mtb inh: -3; RecA intein inh: -5; GDH-TPI counter-1: 6

How did Cc1cscc1-c1nc(NCC2CC2)nc2ccsc12 do in these assays?
FBA Mtb inh: 37*; GDH-TPI counter-1: 5; Mtb FBA inh conf: 127*; GDH-TPI counter-2: 100*

What do the screens show for `CC1CC(C)CN(C(CCc2ccccc2)C(=O)NC2CCCCC2)C1` (configuration not stated)?
FBA Mtb inh: 2

Results for N#Cc1cnn2c(-c3ccccc3)ccnc12 ?
UGM FP inh: 0; Rv3671c protease: 7; Mtb bLac sens: -4; FBA Mtb inh: 66*; RecA intein inh: 1; GDH-TPI counter-1: 6; Mtb FBA inh conf: active; GDH-TPI counter-2: active

What do the screens show for `Cc1ccc(C2=CC(c3ccccc3)n3ncnc3N2)cc1` (configuration not stated)?
UGM FP inh: 3; Rv3671c protease: -11; Mtb bLac sens: 67; FBA Mtb inh: 67*; RecA intein inh: -77; GDH-TPI counter-1: 3; Mtb FBA inh conf: 88*; GDH-TPI counter-2: 67*

How did CCOc1ccccc1CN1CCNC(=O)C1CC(=O)N(C)C1CCOCC1 (configuration not stated) do in these assays?
UGM FP inh: 0; Rv3671c protease: -1; Mtb bLac sens: 4; FBA Mtb inh: -1; RecA intein inh: 0; GDH-TPI counter-1: 2

What do the screens show for `CC(C)C(=O)Nc1c2c(nc3ccccc13)N(C)CC2`?
UGM FP inh: 0; Rv3671c protease: 2; Mtb bLac sens: 6; FBA Mtb inh: 74*; RecA intein inh: 0; GDH-TPI counter-1: 12; Mtb FBA inh conf: active; GDH-TPI counter-2: active

Results for CN(C)c1ccc(-c2ccnc3c2CC(C)(C(=O)NCc2ccco2)O3)cc1 (configuration not stated) ?
FBA Mtb inh: 31*; GDH-TPI counter-1: 14; Mtb FBA inh conf: 73*; GDH-TPI counter-2: 52*

What do the screens show for `O=C(N/N=C/c1cc(Br)c(Br)o1)c1ccc2c(c1)OCCO2`?
UGM FP inh: 2; Rv3671c protease: 2; Mtb bLac sens: 5; FBA Mtb inh: -3; RecA intein inh: 8; GDH-TPI counter-1: 14
